Records with an inconclusive call do not appear. Values without a mark were called inactive. Active and inactive are the calls of the source. The call rests on the fitted dose curve; in most records, active means well fitted curve in the direction sought with a large enough effect; inconclusive means small, poorly fitted or top-dose-only effect, or another doubt; inactive means no such curve, though single readings can be large; an effect the other way counts as inactive or inconclusive.

Assay [1] has as its target Rap guanine nucleotide exchange factor 3 (Homo sapiens) (UniProt O95398). Kind of assay: Confirmatory qHTS for agonist of cAMP-regulated guanine nucleotide exchange factor 3 (EPAC1) (AID 1645881).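 Further: EPAC1 catalysed release of BODIPY-GDP from Rap1B seen as fluorescence loss; 100% = effect of cAMP agonist control; nearly all actives have a fitted effect of over 75% in size.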
Assay [2] deals with Rap guanine nucleotide exchange factor 4 (Homo sapiens) (UniProt Q8WZA2). The assay is described as follows: Confirmatory qHTS for agonist of cAMP-regulated guanine nucleotide exchange factor 4 (EPAC2) (AID 1645884).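 Further: nucleotide exchange releases bodipy-GDP from Rap1 and this lowers its fluorescence; on the % scale 0 is the no-effect control and ±100 the full control effect; nearly all actives have a fitted effect of over 65% in size.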
For assay [3] the target is unchanged. The assay is described as follows: Confirmatory qHTS for antagonist of cAMP-regulated guanine nucleotide exchange factor 4 (EPAC2) (AID 1645885). Further: nearly all actives have a fitted effect of over 25% in size. Further: potency means the concentration at half of the fitted maximal effect. On activity change, negative = inhibition: on the % scale 0 is the no-effect control and ±100 the full control effect.
For assay [4], the target named is Rap guanine nucleotide exchange factor 3 (Homo sapiens) (UniProt O95398). Kind of assay: Counterscreen qHTS for antagonist of cAMP-regulated guanine nucleotide exchange factor 3 (EPAC1) (AID 1645888).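 Further: fluorescence loss as bound BODIPY-GDP is released from Rap1B; % of control where 0% means no effect.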 The essentials: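 Rap1B–BODIPY-GDP (250 nM) with 50 uM GDP; compounds pin-transferred to 9.74 nM–152 uM final (activator) or from 7.32 nM upwards (inhibitor). Fluorescence Ex/Em 480/540 nm read at 5 and 30 min, then after adding cAMP or buffer, at room temperature.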
Chain of Rap guanine nucleotide exchange factor 3 (Homo sapiens) (O95398 whole entry, looked up): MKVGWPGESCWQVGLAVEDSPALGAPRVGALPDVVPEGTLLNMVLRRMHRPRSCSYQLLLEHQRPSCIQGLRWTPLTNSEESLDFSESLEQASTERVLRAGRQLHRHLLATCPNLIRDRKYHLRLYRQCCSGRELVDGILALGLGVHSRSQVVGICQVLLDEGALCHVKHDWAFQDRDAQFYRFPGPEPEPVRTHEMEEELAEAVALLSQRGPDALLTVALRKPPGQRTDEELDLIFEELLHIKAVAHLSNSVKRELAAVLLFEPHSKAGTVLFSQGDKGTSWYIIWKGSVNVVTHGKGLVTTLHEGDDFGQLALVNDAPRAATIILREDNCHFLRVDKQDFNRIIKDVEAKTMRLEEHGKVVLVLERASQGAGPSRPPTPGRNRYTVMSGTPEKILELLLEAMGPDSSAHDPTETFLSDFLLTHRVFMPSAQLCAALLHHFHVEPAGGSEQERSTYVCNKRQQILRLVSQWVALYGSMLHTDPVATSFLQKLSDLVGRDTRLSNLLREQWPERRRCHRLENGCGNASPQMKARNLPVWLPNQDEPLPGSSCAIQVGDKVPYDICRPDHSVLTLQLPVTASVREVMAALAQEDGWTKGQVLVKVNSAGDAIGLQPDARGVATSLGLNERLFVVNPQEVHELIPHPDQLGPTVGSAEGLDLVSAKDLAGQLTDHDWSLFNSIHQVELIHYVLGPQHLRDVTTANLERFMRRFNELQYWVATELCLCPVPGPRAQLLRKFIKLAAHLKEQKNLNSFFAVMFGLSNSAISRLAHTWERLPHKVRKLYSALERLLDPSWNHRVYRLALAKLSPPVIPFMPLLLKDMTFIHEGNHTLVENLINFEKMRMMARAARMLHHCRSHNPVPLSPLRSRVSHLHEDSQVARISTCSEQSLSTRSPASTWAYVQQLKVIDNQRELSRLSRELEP

Chain of Rap guanine nucleotide exchange factor 4 (Homo sapiens) (Q8WZA2 whole entry, looked up): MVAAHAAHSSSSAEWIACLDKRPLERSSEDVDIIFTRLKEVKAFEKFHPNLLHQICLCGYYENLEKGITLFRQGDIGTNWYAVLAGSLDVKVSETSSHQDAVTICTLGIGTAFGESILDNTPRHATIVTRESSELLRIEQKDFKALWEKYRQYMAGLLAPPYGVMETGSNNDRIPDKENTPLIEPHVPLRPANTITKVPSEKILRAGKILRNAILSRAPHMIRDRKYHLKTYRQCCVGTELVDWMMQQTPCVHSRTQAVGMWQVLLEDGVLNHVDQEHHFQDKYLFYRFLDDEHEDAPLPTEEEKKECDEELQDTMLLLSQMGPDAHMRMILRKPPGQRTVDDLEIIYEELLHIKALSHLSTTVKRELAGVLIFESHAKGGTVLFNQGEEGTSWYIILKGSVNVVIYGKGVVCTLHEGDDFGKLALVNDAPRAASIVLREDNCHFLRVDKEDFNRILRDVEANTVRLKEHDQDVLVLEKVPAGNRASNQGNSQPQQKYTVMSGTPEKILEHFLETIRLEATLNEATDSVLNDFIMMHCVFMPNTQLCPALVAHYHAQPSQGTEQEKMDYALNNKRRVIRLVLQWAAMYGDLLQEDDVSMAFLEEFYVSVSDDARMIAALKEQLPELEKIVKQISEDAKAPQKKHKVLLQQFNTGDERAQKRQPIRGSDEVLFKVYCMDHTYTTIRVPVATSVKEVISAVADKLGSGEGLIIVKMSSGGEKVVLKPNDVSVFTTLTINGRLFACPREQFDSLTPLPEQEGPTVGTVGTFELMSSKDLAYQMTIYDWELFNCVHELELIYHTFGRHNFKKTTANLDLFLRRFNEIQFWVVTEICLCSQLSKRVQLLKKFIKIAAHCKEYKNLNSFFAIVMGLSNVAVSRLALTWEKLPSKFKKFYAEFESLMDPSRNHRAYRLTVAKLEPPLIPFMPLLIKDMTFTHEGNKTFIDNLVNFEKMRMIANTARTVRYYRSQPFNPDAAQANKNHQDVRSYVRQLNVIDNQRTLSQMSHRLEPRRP

With `CCOC(=O)C1=CN(Cc2cccc(F)c2)S(=O)(=O)NC1c1ccc(Br)cc1F` (stereo not drawn), the Potency entry in assay [1], in assay [2], in assay [3] and in assay [4] was “inactive” in each case.
In the case of `Cc1ccc(C)c(-c2ccc(=O)n(C(C)C(=O)Nc3ccccc3C(F)(F)F)n2)c1` (stereo not drawn), the Potency entry in assay [1], in assay [2] and in assay [4] was “inactive” in each case. Besides, the outcome in assay [3] was “inactive [at 12.7 µM]”.
As to `O=C(CN1C(=O)/C(=C2/SC(=S)N(CCS(=O)(=O)O)C2=O)c2ccccc21)Nc1cccc(C(F)(F)F)c1`, the Potency entry in assay [1] and in assay [3] was “inactive” each time. Further, the activation in assay [2] was 2.25% [at 17.1 µM, percent relative to cAMP agonist control]. In addition, the activity change, negative = inhibition in assay [4] is -24.5% [at 30.8 µM].
As for `COc1ccc(/C=C2\C(=O)NC(=S)N2C(=O)c2ccc(F)cc2)cc1`, the Potency entry in assay [1], in assay [2], in assay [3] and in assay [4] was “inactive” in each case.
On to `O=C(CSc1ccc2ccccc2c1)Nc1ccc(S(=O)(=O)Nc2nccs2)cc1`, for which the Potency result in assay [1] and in assay [3] was “inactive” throughout. In addition, in assay [2], the activation was 0.22% [at 17.1 µM, percent relative to cAMP agonist control]. The activity change, negative = inhibition in assay [4] was -0.461% [at 30.8 µM].
Take `COCCNc1nc2cc(-c3ccsc3)sc2c(=O)n1C`: the Potency result in assay [1], in assay [2], in assay [3] and in assay [4] was “inactive” each time.
On to `O=C(Nc1cccc(S(=O)(=O)NC2=NCCCCC2)c1)c1cc(-c2ccc(Cl)cc2)nc2ccccc12`, for which the Potency entry in assay [1], in assay [2], in assay [3] and in assay [4] was “inactive” each time.
On to `O=C(NC1(O)C(=O)c2ccccc2C1=O)c1ccc(C(F)(F)F)cc1`, for which the Potency result in assay [1], in assay [2], in assay [3] and in assay [4] was “inactive” throughout.
In the case of `Cc1ccc(/C=C(\C#N)C(=O)Nc2cccc3ncccc23)o1`, the Potency result in assay [1], in assay [2], in assay [3] and in assay [4] was “inactive” in each case.
Consider `CCc1nc2c(OCc3ccc(C(F)(F)F)cc3)cccn2c1N(C)C(=O)c1ccc(C)cc1`, for which the Potency entry in assay [1], in assay [2], in assay [3] and in assay [4] was “inactive” throughout.
Regarding `O=S(=O)(Nc1nc2ccc(Cl)cc2s1)c1cccs1`, the Potency entry in assay [1] and in assay [3] was “inactive” in each case. The activation in assay [2] is 0% [at 17.1 µM, percent relative to cAMP agonist control]. Further, in assay [4], the activity change, negative = inhibition was -17.1% [at 30.8 µM].
Consider `CC(C)CCn1c(Oc2ccccc2Cl)nc2c1c(=O)n(C)c(=O)n2C`, for which the Potency result in assay [1], in assay [2], in assay [3] and in assay [4] was “inactive” throughout.
As to `Oc1cccc(C=Nc2cccc3ccccc23)c1O`, the Potency entry in assay [1], in assay [2], in assay [3] and in assay [4] was “inactive” throughout.
Regarding `O=C(N/N=C/c1ccccc1O)/C(=C/c1ccccc1)CCO`, the Potency result in assay [1], in assay [2], in assay [3] and in assay [4] was “inactive” throughout.
As to `CCOC(=O)c1ccc(NC(=S)NNC(=O)C2(C)CC2(Cl)Cl)cc1` (stereo not drawn), the Potency result in assay [1], in assay [2], in assay [3] and in assay [4] was “inactive” each time.
Regarding `CCCCN1CC(c2nc3ccccc3n2CCCCOc2cc(C)ccc2C)CC1=O` (stereo not drawn), the Potency entry in assay [1], in assay [2], in assay [3] and in assay [4] was “inactive” throughout.
Take `Cc1ccc(OCC(=O)Nc2ccc(Cl)c(-c3nc4ccccc4[nH]3)c2)cc1C`: the Potency entry in assay [1], in assay [2] and in assay [4] was “inactive” throughout. Moreover, the outcome in assay [3] is “inactive [at 12.7 µM]”.
On to `CC1=NN(c2ccccc2)C(=O)C1=Cc1ccccc1`, for which the Potency result in assay [1] and in assay [3] was “inactive” each time. Moreover, the activation in assay [2] was -2.46% [at 17.1 µM, percent relative to cAMP agonist control]. In addition, the activity change, negative = inhibition in assay [4] is 42% [at 30.8 µM].
In the case of `Cc1ccc(-c2cc(C(=O)Nc3ccc(S(=O)(=O)Nc4onc(C)c4C)cc3)c3ccccc3n2)cc1`, the Potency entry in assay [1] and in assay [3] was “inactive” throughout. In assay [2], the activation is 6.25% [at 17.1 µM, percent relative to cAMP agonist control]. In addition, the activity change, negative = inhibition in assay [4] was 1.26% [at 30.8 µM].
On to `O=C(O)/C=C\C(=O)Nc1ccccc1C#Cc1ccc(Br)cc1`, for which the Potency result in assay [1], in assay [2] and in assay [4] was “inactive” in each case. Further, the Potency in assay [3] is 1.35 µM (active).
For the molecule `Cc1cccc(Nc2nnc(-c3ccc(N4CCOCC4)c([N+](=O)[O-])c3)c3ccccc23)c1`, the Potency result in assay [1], in assay [2], in assay [3] and in assay [4] was “inactive” each time.
As to `CCc1nc2sc3ccccc3c(=O)c2c(=O)n1Cc1ccco1`, the Potency result in assay [1], in assay [2] and in assay [4] was “inactive” throughout. Moreover, the Potency in assay [3] was 75.7 µM (active).
Turning to `Oc1ccc(Cc2ccc(Cl)cc2)c(O)c1`, the Potency result in assay [1] and in assay [3] was “inactive” each time. The activation in assay [2] is 7.91% [at 17.1 µM, percent relative to cAMP agonist control]. Also, the activity change, negative = inhibition in assay [4] is -18.2% [at 30.8 µM].
For `COc1ccc(NC(=O)Cn2ncc(Cl)c(Cl)c2=O)cc1S(=O)(=O)N1CCOCC1`, the Potency entry in assay [1] and in assay [3] was “inactive” in each case. The activation in assay [2] was -6.12% [at 17.1 µM, percent relative to cAMP agonist control]. In addition, the activity change, negative = inhibition in assay [4] was 1.4% [at 30.8 µM].
For the molecule `CC(c1nc2ccccc2n1Cc1ccccc1)n1c(-c2cnccn2)nc2ccccc21` (stereo not drawn), the Potency result in assay [1], in assay [2], in assay [3] and in assay [4] was “inactive” throughout.
For the molecule `CN(C)S(=O)(=O)c1cccc(COC(=O)Cc2c(F)cccc2Cl)c1`, the Potency entry in assay [1], in assay [2], in assay [3] and in assay [4] was “inactive” each time.
Turning to `Nc1ccc2c(c1)C(=O)C(=O)c1ccccc1-2`, the Potency entry in assay [1], in assay [2], in assay [3] and in assay [4] was “inactive” throughout.

Values taken from PubChem BioAssay (NCATS).
